As a reminder, the % Inhibition is the change of the read-out against control, counted positive when it falls.

Experimental findings from ChEMBL document CHEMBL4888484, “Replenishing the malaria drug discovery pipeline: Screening and hit evaluation of the MMV Hit Generation Library 1 (HGL1) against asexual blood stage Plasmodium falciparum ,using a nano luciferase reporter read-out” (2022) are described below.

Out of some 150,000 compounds screened, about 540 (0.36%) showed an effect of 50% or more. The full list was thinned out, with strong results kept by preference.

The test has as its system Plasmodium falciparum. In words: Primary screen in NF54 nanoGlo assay, in single point, at 2uM, 72h; a lower Z score goes with more inhibition. In kind it is functional, Erythrocyte. The conditions noted are these: timepoint 72 hour.
Turning to `Cc1cc(-c2c(C)sc(C)c2S(=O)(=O)N2CCOCC2)on1`, the “% Inhibition” value is recorded as -8% and the Z score was 1.45.

Consider `O=C(NCCOc1ccccc1)NCCOc1ccccc1`, for which the “% Inhibition” value is recorded as 1% and the Z score was -0.22.

For the compound `Cc1cncc(C(=O)NC[C@@H](CO)Cc2ccc(Cl)cc2)c1`, the “% Inhibition” value is recorded as -7% and the Z score worked out at 0.93.

For the compound `Cc1nn(C)c2nc3c(c(N)c12)C(=O)C[C@@H](c1ccccc1)C3`, the “% Inhibition” value is given as -14% and the Z score came out at 1.9.

As for `NC1CC(c2cc(N3CCCCCCCC3)ncn2)C1` (configuration not stated), the “% Inhibition” value is recorded as -23% and the Z score turned out to be 2.99.

Turning to `N#C[C@@H](C(=O)NCc1ccccc1)c1nc2ccccc2s1`, the “% Inhibition” value worked out at -2% and the Z score is 0.39.

As for `Cc1nn(-c2nc3ccccc3[nH]2)c2c1[C@@H](c1ccc(Cl)c(Cl)c1)CC(=O)N2`, the “% Inhibition” value is 14% and the Z score is -1.74.

On to `COc1cc(C=C(C(=O)Nc2ccccc2F)C(=O)Nc2ccccc2F)ccc1OCC(=O)Nc1cccc(C(F)(F)F)c1`, for which the “% Inhibition” value was determined as 80% and the Z score is 1.63.

For `CCn1c(CN[C@H](c2ccccc2)c2cccs2)nc2cc(S(=O)(=O)N3CCCCC3)ccc21`, the “% Inhibition” value is 14% and the Z score is -1.61.

In the case of `COc1cn(CC(=O)NC2CCN(Cc3ccccc3)CC2)c(CN2CCOCC2)cc1=O`, the “% Inhibition” value was 7% and the Z score is -0.83.

Turning to `COc1ccc([C@@H]2N(c3ccc(Cl)cc3)OC(=O)N2c2ccccc2)cc1`, the “% Inhibition” value was 1% and the Z score is -0.09.

As for `O=C(C1CCC1c1ccc(F)cc1)N1CCCC(c2nc3ccc(F)cc3o2)C1` (configuration not stated), the “% Inhibition” value is -10% and the Z score was determined as 1.06.

Take `CO[C@@]12CC[C@@H](OCC3CC3)C[C@@H]1N(C(=O)c1csc(C(C)C)n1)CC2`: the “% Inhibition” value is given as -2% and the Z score was 0.34.

On to `O=C(C[C@H](n1cccn1)C(F)(F)F)N1CCN(C2CC2)c2ccc(Cl)cc21`, for which the “% Inhibition” value is -2% and the Z score turned out to be 0.26.

For the compound `Cc1cccc2ncnc(N(C)C3CC[S+]([O-])CC3)c12` (configuration not stated), the “% Inhibition” value was found to be 3% and the Z score was -0.52.

As for `O=C(Nc1ccccc1F)C1CCN(c2cc(C3CC3)ncn2)CC1`, the “% Inhibition” value is on record as -16% and the Z score is 3.11.

Turning to `Cc1ccc2nc(-c3cc4ccccc4o3)cn2c1`, the “% Inhibition” value is 61% and the Z score is recorded as -5.65.

Consider `Cc1ccccc1NC(=O)CN1CCN(Cc2ccccc2)S1(=O)=O`, for which the “% Inhibition” value is reported as -18% and the Z score came to 1.6.

On to `O=C(c1cc(-c2ccccc2)n[nH]1)N1CCC(N2CCC(Oc3ccccc3F)CC2)CC1`, for which the “% Inhibition” value amounted to -12% and the Z score is reported as 1.48.

Regarding `CCN(CC)c1ncc(CN2CC[C@H](NS(C)(=O)=O)C2)s1`, the “% Inhibition” value is reported as -14% and the Z score is 1.85.

For `CN(C)c1nc(N)cc(-c2ccc(-n3cccn3)cc2)n1`, the “% Inhibition” value is -1% and the Z score is reported as 0.21.

In the case of `Cc1nnc(C(C)NC(=O)C2(C)CCCN(C(=O)c3ccccc3)C2)o1` (configuration not stated), the “% Inhibition” value is given as -7% and the Z score amounted to 0.99.

For `Cc1noc(CCCC(=O)N2CCN(C3CCCC3O)CC2)n1` (configuration not stated), the “% Inhibition” value is -26% and the Z score is 3.

With `Cc1cc(C)cc(NC(=O)c2c(C)sc3ncnc(N4CCCC4)c23)c1`, the “% Inhibition” value is recorded as -2% and the Z score worked out at 0.31.

Turning to `CC(=O)N[C@H]1C[C@@H](c2cc(NCCCc3cccnc3)nc(C)n2)C1`, the “% Inhibition” value was -15% and the Z score is 2.91.

Take `Cc1ccc(C(=O)N(Cc2cccc(F)c2)c2ccc(CC(=O)N[C@@H](C)c3ccccc3)cc2)cc1`: the “% Inhibition” value amounted to 74% and the Z score is given as -8.26.
